The nature of test [1]: NCI Yeast Anticancer Drug Screen. Data for the rad50 strain (AID 155).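 Note: 0% = growth of vehicle-only cultures of the same strain.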 The note with it: S. cerevisiae rad50 strain growth inhibition; at 50.0 µM; hits give high values. An outline of the steps:
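Inhibition values express reduced yeast growth in compound-treated cultures relative to vehicle-treated controls.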

Test [2] can be described thus: NCI Yeast Anticancer Drug Screen. Data for the mec2-1 strain (AID 157). The note with it: S. cerevisiae mec2-1 strain, at 50.0 µM, hits give high values. In a few lines:
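Each compound was tested on mec2-1 yeast, a strain altered in DNA damage repair or cell cycle control. Growth inhibition is reported relative to vehicle.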

The nature of test [3]: NCI Yeast Anticancer Drug Screen. Data for the sgs1 mgt1 strain (AID 161).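 Note: 0% = growth of cultures given vehicle only.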 To be noted: S. cerevisiae sgs1 mgt1 strain, at 50.0 µM, hits give high values. In a few lines: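 Genetically altered yeast, compound exposure, growth inhibition relative to vehicle.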
A short description of test [4]: NCI Yeast Anticancer Drug Screen. Data for the cln2 rad14 strain (AID 165).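 Note: 0% = growth equal to vehicle treated cultures.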 To be noted: S. cerevisiae cln2 rad14 strain, at 50.0 µM, hits give high values. In a few lines:
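Test compounds were added to cln2 rad14 yeast cultures; inhibition of growth was then determined by comparison with vehicle treatment.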

Test [5] in a line: NCI Yeast Anticancer Drug Screen. Data for the bub3 strain (AID 167). The note with it: S. cerevisiae bub3 mutant strain, at 50.0 µM, hits give high values. An outline of the steps: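 Steps: expose the mutant yeast strain to compound; grow alongside vehicle-treated cultures; measure growth; express inhibition against the vehicle cultures.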
Test [6] can be described thus: NCI Yeast Anticancer Drug Screen. Data for the mlh1 rad18 strain (AID 175). The note with it: S. cerevisiae mlh1 rad18 strain growth inhibition; at 50.0 µM; hits give high values. An outline of the steps:
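Inhibition values reflect reduced growth of mutant yeast versus vehicle-treated controls following compound exposure; the mutations affect DNA damage repair.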

The panel holds about 79,000 compounds, 15% with a hit somewhere; the sample as a whole holds those more often. Unmarked numbers belong to inactive results. Active and inactive are the calls of the source. Cut-off read from the data, not from the text of the source: active = growth inhibition above about 70%; inactive = the rest. *1 amine or outer side, *2 acyl side, *3 side chain or, on linkers, in order; H or OH if unused. Where a SMILES comes first, the peptide text is derived from it. Bridges are numbered along the chain shown (N, C = ends). [ ]: non-standard residue; d: D form. The star is where a group is joined. ξ: configuration not given here. Fmoc = O=C(OCC1c2ccccc2-c2ccccc21)*; X9 = O=C(C(CCCCNO[*:3])N[*:1])[*:2]; ξW = NC(Cc1c[nH]c2ccccc12)C(=O)O; ξP = O=C(O)C1CCCN1

As for `O=C(CC(=O)c1ccccc1)CC(Nc1ccccc1)c1ccccc1` (stereo not given), the growth inhibition in test [1] was 58%; in test [2], 10%; in test [3] it was 46.1%; in test [4], -8.5%; in test [5], 7.55%; in test [6] it was 45.9%.
`COC1OCC(O)C(O)C1OC` (stereo not given): the growth inhibition in test [1] was -11%; in test [2], -13.4%; in test [3], -16.2%; in test [4], -25.1%; in test [5], -8.55%; in test [6], -19.1%.
As to `O=C(O)c1ccc2ccc(F)cc2c1Cc1ccccc1`, the growth inhibition in test [1] is -4.15%; in test [2], -10.2%; in test [3] it was 12.9%; in test [4], 8.3%; in test [5], -1.4%; in test [6], -16.5%.
On to `O=C(NNc1ccccc1)/C(=C/c1ccc2c(c1)OCO2)NC(=O)c1ccccc1`, for which the growth inhibition in test [1] was 15.8%; in test [2] it was 9.5%; in test [3], -29.6%; in test [4], -6.2%; in test [5], 1.35%; in test [6] it was 4.55%.
Turning to `O=C1c2ccccc2C2CC1c1ccccc12` (stereo not given), the growth inhibition was 6.35% in test [1]; -1.6% in test [2]; -1.7% in test [3]; -7.7% in test [4]; -16.4% in test [5]; -5.4% in test [6].
`CC(=O)C(OCCCl)OCCCl`: the growth inhibition in test [1] is 2.9%; in test [2] it was -7.65%; in test [3], 1.6%; in test [4], -1.5%; in test [5] it was 0.3%; in test [6] it was -2.95%.
As to `COC(=O)C(Cc1ccccc1)NP(=O)(O)OCC1OC(n2cc(I)c(=O)[nH]c2=O)CC1O` (stereo not given), the growth inhibition is -11.8% in test [1]; -2.65% in test [2]; -15.2% in test [3]; -10.5% in test [4]; -10.1% in test [5]; 0.85% in test [6].
As for `COc1ccccc1Nc1nc(-c2ccc([N+](=O)[O-])o2)cs1`, the growth inhibition was 70.6% (active) in test [1]; 36.2% in test [2]; 87.1% (active) in test [3]; 92.8% (active) in test [4]; 44% in test [5]; 92.3% (active) in test [6].
On to `O=C(NCCCl)NCc1ccco1`, for which the growth inhibition is -6.6% in test [1]; 0.9% in test [2]; -3.55% in test [3]; -39.2% in test [4]; -4.85% in test [5]; -0.9% in test [6].
Turning to `NC(=O)CNC(=O)C1CCCN1C(=O)C1CCCCNOC(=O)CC[C@@H](NC(=O)OCC2c3ccccc3-c3ccccc32)C(=O)NC(Cc2c[nH]c3ccccc23)C(=O)N1` (stereo not given in full) (Fmoc-[dE][ξW][X9][ξP]G-NH2; ester 1-3), the growth inhibition in test [1] is -10.2%; in test [2], -15.8%; in test [3], -6.55%; in test [4] it was 24.1%; in test [5], -16.2%; in test [6], -19.6%.
In the case of `N#CC(CC(=O)O)=C(c1ccccc1)c1ccccc1`, the growth inhibition is -6.75% in test [1]; -22.2% in test [2]; -20.5% in test [3]; 11.7% in test [4]; -50.8% in test [5]; 8.95% in test [6].
On to `O=c1cccc(CCc2ccccc2)[nH]1`, for which the growth inhibition was -8.85% in test [1]; -9.35% in test [2]; -9.6% in test [3]; 0.6% in test [4]; -0.55% in test [5]; -16.4% in test [6].
Consider `CCC(OC(=O)Nc1ccc(S(=O)(=O)NC2CCCCC2)cc1)c1ccco1` (stereo not given), for which the growth inhibition was 26.9% in test [1]; 3.65% in test [2]; 26.8% in test [3]; 10.8% in test [4]; 5.65% in test [5]; 4.15% in test [6].
As to `O=C(c1ccccc1)C1(c2ccccc2)C(C(=O)c2ccccc2)(c2ccccc2)S1(=O)=O` (stereo not given), the growth inhibition in test [1] was -19.8%; in test [2], -13.5%; in test [3] it was -8.05%; in test [4], -38.8%; in test [5], -6.6%; in test [6], -15.3%.
Regarding `COc1ccc(CCNCCCC2c3ccccc3-c3ccccc32)cc1OC`, the growth inhibition in test [1] is 28.8%; in test [2], -3.4%; in test [3], 6.55%; in test [4], 12.5%; in test [5], -19.1%; in test [6], -34.1%.
Consider `O=C1CCC2(CC1)Cc1ccccc1C2O` (stereo not given), for which the growth inhibition was -8.75% in test [1]; -8.45% in test [2]; 18% in test [3]; 29.4% in test [4]; -9.35% in test [5]; -5.5% in test [6].
In the case of `CC1C=CCCC1COC(=O)C(=O)OCC1CC=CCC1C` (stereo not given), the growth inhibition in test [1] was 32.7%; in test [2], 0.15%; in test [3], 28.1%; in test [4], 9.25%; in test [5], 31.9%; in test [6] it was 19.9%.
Take `COc1ccc(-n2nc3c(ccc4ccccc43)c2N)cc1`: the growth inhibition is 2.8% in test [1]; -8.5% in test [2]; 16.5% in test [3]; -2.05% in test [4]; -0.4% in test [5]; 8.5% in test [6].
For `CCOC(=O)C(/C(=N/NC(=O)OC)C(=O)Nc1ccc(C(C)=O)cc1)c1cnc2ccccc2n1` (stereo not given), the growth inhibition in test [1] is 0.9%; in test [2], -40.9%; in test [3], -26.6%; in test [4], 26.1%; in test [5], -1.5%; in test [6] it was 0.25%.
On to `O=C(NC(CS)C(=O)O)c1cnc2ccccc2n1` (stereo not given), for which the growth inhibition in test [1] was -4.8%; in test [2] it was -12.9%; in test [3] it was 21.2%; in test [4], -9.9%; in test [5], 18.6%; in test [6], 0.3%.
